Results as given in PubChem BioAssay AID504336 (NMMLSC, 2011).
A number with no mark means an inactive call.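 Rule for the calls: active = compounds whose GFP signal falls below 65% of the DMSO control level; inconclusive = fewer than 70 yeast cells counted in the well; inactive = the rest.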

Test: TOR branch reporter RPL19A-GFP response – cell-based, S. cerevisiae, third cherry pick, flow cytometry, confirmation (AID 504336);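 note: median GFP fluorescence of all gated yeast cells by flow cytometry; ratio of well median fluorescence to plate mean of DMSO wells with DMSO = 100%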
Conditions: S. cerevisiae RPL19A-GFP strain, 3 h, at 10 µM, hits give low values

SMILES: CNc1nc(N)c([N+](=O)[O-])c(Nc2cccc(Cl)c2)n1
- GFP response relative to DMSO: 94.1%

SMILES: COc1ccccc1-c1cc(C(F)(F)F)nc(S(=O)(=O)CCCC(=O)O)n1
- GFP response relative to DMSO: 102%

SMILES: CCCC(=O)Nn1cnc2c(c1=O)C1(CCCC1)Cc1ccccc1-2
- GFP response relative to DMSO: 102%

SMILES: COc1cccc(NC(=O)CC(C)=O)c1
- GFP response relative to DMSO: 99.1%

SMILES: Nc1cc(C(=O)O)c(N)c2c1C(=O)c1ccccc1C2=O
- GFP response relative to DMSO: 98.5%

SMILES: COCCCNc1nc(N)c([N+](=O)[O-])c(Nc2ccccc2OC)n1
- GFP response relative to DMSO: 99.1%

SMILES: CNc1nc(N)c([N+](=O)[O-])c(Nc2ccccc2OC)n1
- GFP response relative to DMSO: 103%

SMILES: Cc1cc(C)c2ccc(N)nc2c1O
- GFP response relative to DMSO: 101%

SMILES: CCC(=O)Nn1cnc2c(c1=O)C1(CCCCC1)Cc1ccccc1-2
- GFP response relative to DMSO: 103%

SMILES: CC(=O)C(CC(=O)N1CCCC1)C(=O)Nc1ccc(Cl)cc1 (centres undefined)
- GFP response relative to DMSO: 102%

SMILES: O=C(Nc1cccc2ccccc12)ON=C1CCCCC1
- GFP response relative to DMSO: 101%

SMILES: CC(=O)Nc1ccc(-c2nc3cc(Cl)ccc3o2)cc1
- GFP response relative to DMSO: 99.3%

SMILES: COc1ccccc1-c1cc(C(F)(F)F)nc(S(C)(=O)=O)n1
- GFP response relative to DMSO: 96.2%

SMILES: O=C(Nc1ccccc1)O/N=C1\CCCCC1c1ccc([N+](=O)[O-])cc1[N+](=O)[O-] (centres undefined)
- GFP response relative to DMSO: 96.5%

SMILES: COc1ccc(NC(=O)O/N=C2/CCCc3ccc(OC)cc32)cc1
- GFP response relative to DMSO: 104%

SMILES: CCOC(=O)CS(=O)(=O)c1nc(-c2ccccc2)cc(C(F)(F)F)n1
- GFP response relative to DMSO: 93.1%

SMILES: CSc1nc(S(C)(=O)=O)nc2[nH]c(=O)[nH]c12
- GFP response relative to DMSO: 100%

SMILES: Oc1c(Br)cc(Br)c2cccnc12
- GFP response relative to DMSO: 88.3%

SMILES: FC(F)Oc1cccc2cccnc12
- GFP response relative to DMSO: 95.4%

SMILES: Oc1ccc(Cl)c2cccnc12
- GFP response relative to DMSO: 98%

SMILES: Cc1ccc(-c2cc(C(F)F)nc(S(C)(=O)=O)n2)cc1
- GFP response relative to DMSO: 96.2%

SMILES: Cc1ccc2c(Cl)cc(Cl)c(O)c2n1
- GFP response relative to DMSO: 82.6%

SMILES: Cc1cn2c(N)c(C=C3C=C(Cl)C(=O)C(Cl)=C3)c(=O)nc2s1
- GFP response relative to DMSO: 104%

SMILES: COc1ccccc1Nc1nc(NCCO)nc(N)c1[N+](=O)[O-]
- GFP response relative to DMSO: 102%

SMILES: Nc1c(O)ccc2c1C(=O)c1ccccc1C2=O
- GFP response relative to DMSO: 102%

SMILES: CS(=O)(=O)Oc1ccc(Br)c2cccnc12
- GFP response relative to DMSO: 99.3%

SMILES: Oc1c(Cl)cc(Cl)c2cccnc12
- GFP response relative to DMSO: 81.6%

SMILES: Oc1c(I)cc(Cl)c2cccnc12
- GFP response relative to DMSO: 86%

SMILES: CS(=O)(=O)c1nc(-c2ccc(F)cc2)cc(C(F)(F)F)n1
- GFP response relative to DMSO: 97.8%

SMILES: Nc1c(C(=O)O)ccc2c1C(=O)c1ccccc1C2=O
- GFP response relative to DMSO: 101%

SMILES: OCc1ccc(O)c2ncccc12
- GFP response relative to DMSO: 101%

SMILES: CC(C)Nc1ncnc2ccc(Br)cc12
- GFP response relative to DMSO: 97.8%

SMILES: Cc1ccc(NC(=O)O/N=C2\CCCCC2c2ccc([N+](=O)[O-])cc2[N+](=O)[O-])cc1 (centres undefined)
- GFP response relative to DMSO: 102%

SMILES: Cc1ccc2c(Cl)cc(Cl)c(OCC(=O)O)c2n1
- GFP response relative to DMSO: 104%

SMILES: Cc1nc(Nc2ccc(Cl)cc2)c(C#N)c(=O)[nH]1
- GFP response relative to DMSO: 102%

SMILES: CC1=CN2C(=N)/C(=C/c3ccc([N+](=O)[O-])o3)C(=O)N=C2S1
- GFP response relative to DMSO: 240%

SMILES: Cn1c(NCCO)nc2c(c1=O)C1(CCCCC1)Cc1ccccc1-2
- GFP response relative to DMSO: 103%

SMILES: COCCNc1nc(N)c([N+](=O)[O-])c(Nc2ccc(F)cc2)n1
- GFP response relative to DMSO: 100%

SMILES: C[n+]1cccc2cccc([O-])c21
- GFP response relative to DMSO: 98.3%
